# In PubChem BioAssay (Tox21):
# Results filed as inconclusive are left out. Entries that show only a call come without a potency. Calls of active or inactive are those of the source. The call rests on the fitted dose curve; in most records, active means well fitted inhibition curve with a large enough effect in the repeat runs; inconclusive means weak or mixed curves; inactive means no such curve, though single readings can be large or run the other way.
# Target: Cytochrome P450 2D6 (Homo sapiens) (UniProt P10635)
# Sequence (P10635 whole entry, looked up): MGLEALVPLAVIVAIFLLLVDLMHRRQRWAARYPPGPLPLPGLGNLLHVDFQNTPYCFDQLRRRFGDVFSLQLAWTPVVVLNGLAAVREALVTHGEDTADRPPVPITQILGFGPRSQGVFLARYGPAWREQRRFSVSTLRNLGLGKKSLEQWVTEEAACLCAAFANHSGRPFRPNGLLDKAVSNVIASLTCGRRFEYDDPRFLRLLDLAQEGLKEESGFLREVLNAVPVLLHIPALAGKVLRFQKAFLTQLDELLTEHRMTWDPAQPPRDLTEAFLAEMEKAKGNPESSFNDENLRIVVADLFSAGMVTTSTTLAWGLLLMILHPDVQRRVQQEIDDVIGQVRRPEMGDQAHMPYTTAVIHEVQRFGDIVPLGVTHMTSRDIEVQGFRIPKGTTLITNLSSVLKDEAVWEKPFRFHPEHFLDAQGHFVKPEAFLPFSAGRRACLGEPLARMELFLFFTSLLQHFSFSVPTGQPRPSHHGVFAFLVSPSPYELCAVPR
# Test: Cytochrome P450 Family 2 Subfamily D Member 6 (CYP2D6) small molecule antagonists: luciferase reporter qHTS assay (AID 1671196); further: nearly all actives have a fitted effect of over 50% in size
# Conditions: P450-Glo CYP2D6 enzyme assay, luciferin luminescence, 1 h; series mostly up to 115 µM
# Outline: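 Luminescence (RLU), read 20 min after detection reagent, indicated CYP2D6 conversion of proluciferin to luciferin during a 1 h NADPH-dependent reaction at room temperature.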
# Potency means the concentration at half of the fitted maximal effect.
row,SMILES,Potency
1,CC(C)(c1ccc(Oc2ccc3c(c2)C(=O)OC3=O)cc1)c1ccc(Oc2ccc3c(c2)C(=O)OC3=O)cc1,39.7 µM (active)
2,CNC(=O)NC,inactive
3,Nc1ccnc(=O)[nH]1,inactive
4,Cc1ccccc1C,inactive
5,CC(C)c1ccccc1O,inactive
6,CC(C)(C)c1ccc(C=O)cc1,inactive
7,CCN(CCO)c1cccc(C)c1,inactive
8,CCCCC[Si](OCC)(OCC)OCC,inactive
9,C=CC(C)(O)CC/C=C(\C)CC (stereo not given),inactive
10,CCCCC(C)C(=O)O (stereo not given),inactive
11,C[N+](C)(C)CC(O)CCl (stereo not given),inactive
12,CC(C)CCCC(C)CC=O (stereo not given),inactive
13,Cc1ccccc1OCC1CO1 (stereo not given),inactive
14,CC(C)C(=O)c1ccccc1,inactive
15,COCCOCCOCCOC,inactive
16,CCC(=O)c1ccc(O)cc1,inactive
17,O=C(c1ccc2c(c1)C(=O)OC2=O)c1ccc2c(c1)C(=O)OC2=O,inactive
18,CCCCC(CC)COC(=O)c1ccccc1 (stereo not given),inactive
19,CCCOC(=O)CCCCC(=O)OCCC,inactive
20,CC(C)=CC(C)(C)C,inactive
21,CN(C)CCOCCN(C)CCO,20 µM (active)
22,O=CN1CCOCC1,inactive
23,CNC(=O)C(c1ccccc1)c1ccccc1,inactive
24,Cc1cccc(C(=O)O)c1[N+](=O)[O-],31.8 µM (active)
25,CCCC(C)CC (stereo not given),inactive
26,C=C[C@@H](C)CCC=C(C)C,inactive
27,O=S(=O)(O)CCO,inactive
28,O=C(O)c1c(Cl)ccc(Cl)c1Cl,inactive
29,CCOC(=O)OCC/C(SC(=O)OCC)=C(\C)N(C=O)Cc1cnc(C)nc1N,2.45 µM (active)
30,C=C(C)C(=O)OC1CC(C)CC(C)(C)C1 (stereo not given),inactive
